RN4220 kill = kills Staphylococcus aureus RN4220; S. aureus RN4220 growth, OD600, 16 h; inhibition, % (test concentration not listed); hit rate 0.33% among 330,000; AID 1259311; in the data active means inhibition above about 85%;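 further: plate controls were untreated cells for no effect and reference antibiotic for full effect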
Sa ugtP lethal = kills S. aureus RN4220 lacking UgtP. growth inhibition, % (no concentration beside the values). hit rate 0.54% among 330,000. S. aureus RN4220 ugtP deletion, OD600 growth, 16 h. AID 1259309; in the data active means growth inhibition above about 68%;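 further: plate controls were untreated wells for no effect and antibiotic for full effect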
BJeLR viability = kills HRASV12-expressing BJeLR cells; AID 1554; hit rate 0.17% among 300,000; inhibition, % (no concentration beside the values); BJeLR (HRASV12) viability, CellTiter-Glo ATP luminescence, 48 h; in the data active means inhibition above about 50%
An asterisk follows results filed as active; . = no result shown. Shown are actives, neighbours in structure and some others; about 0.65% of the full set was active somewhere.

SMILES	RN4220 kill	Sa ugtP lethal	BJeLR viability
CCCN(CCC)c1nc(-c2ccccn2)nc2ccccc12	99.1*	99.6*	13.1
O=C(Nc1ccc(Cl)c(Cl)c1)c1cccc(S(=O)(=O)NCc2cccnc2)c1	100.3*	90.3	4.8
CC(C)C(=O)NC(c1cccs1)c1cc([N+](=O)[O-])c2cccnc2c1O (stereo not given)	67.9	76.2	0.5
CC1=Nc2ccccc2C1=Cc1sc(Nc2ccc(C)cc2)nc1O	0.6	-27.6	.
Cc1ccc(NC(=O)c2ccccc2)cc1	3.5	5.9	-0.3
CC(C)Cc1nc(N2CCNCC2)c(C#N)c2c1CCC2	-0.4	0.1	-7.1
O=C(N/N=C/c1ccccc1Cl)c1[nH]c2ccc(Br)cc2c1-c1ccccc1	.	.	60.5*
Cc1ccc(N=Cc2c(C)[nH]n(-c3nc4ccccc4[nH]3)c2=O)cc1	8.4	-5.7	103.3*
CC(C)(C)c1ccc(CNc2cc(N3CCOCC3)ccc2[N+](=O)[O-])cc1	-3.5	91.7*	-2.1
Cc1ccc(C(=O)N2CCN(c3ccc(NC(=S)NC(=O)Cc4ccccc4)cc3)CC2)cc1	6.4	90.2*	0.5
Oc1ccc(-c2nc3ccc4ccccc4c3c3c2CCC3)cc1O	-3.6	98.4*	-4.8
CC(=O)OCC1=C(C(=O)O)N2C(=O)C(NC(=O)c3ccc(COc4cccc(Cl)c4Cl)o3)C2SC1 (stereo not given)	100.3*	100.5*	0.8
COC(=O)CC1c2cc(F)ccc2S(=O)(=O)N1C(C)C (stereo not given)	9.5	0.7	.
O=C(N/N=C/c1ccc([N+](=O)[O-])o1)c1ccccc1-n1cccc1	.	.	1.9
O=C1OC(c2ccc(O)cc2)(c2ccc(O)cc2)c2ccccc21	7.4	0.3	-1.1
C=C(CC1CC(O)[C@]2(C)OC3CC4OC5C[C@]6(C)O[C@]7(C)CCC8OC9C[C@]%10(C)OC%11C(C)=CC(=O)OC%11CC%10OC9C[C@@H](C)C8OC7CC6O[C@]5(C)C/C=C\C4OC3CC2O1)C(=O)O (stereo not given in full)	-8.1	-10.0	8.7
O=C(CCCn1c(SCc2cccc(F)c2)nc2ccccc2c1=O)NCC1CCCO1 (stereo not given)	-0.9	2.6	2.6
COc1cccc(N(C(=O)c2cnccn2)C(C(=O)NC2CCCCC2)c2ccc(Cl)cc2)c1 (stereo not given)	5.1	8.0	-7.8
CCOc1ccccc1OCC(=O)Nc1ccc(OC)c(S(=O)(=O)N2CCCCC2)c1	3.7	-2.7	7.3
CCc1ccc(NC(=O)[C@H](Cc2c[nH]c3ccccc23)NC(=O)[C@@H]2Cc3ccccc3CN2)cc1	1.7	-8.5	58.9*
CCCCn1c(N)c(N(CCOC)C(=O)COC(=O)Cc2cccc(OC)c2)c(=O)[nH]c1=O	4.4	10.3	1.1
Nc1nc(Cl)nc(N(c2ccccc2)c2ccccc2)n1	2.8	14.0	1.9
Cc1ccc(-c2nn(C)c(=O)c3ccccc23)cc1CNC(=O)c1ccccc1	5.7	0.6	-2.8
CC(C)=CCc1c(-c2ccc(O)cc2O)oc2c3c(cc(O)c2c1=O)OC(C)(C)C=C3	97.3*	99.3*	8.1
O=C(CCn1c(=O)c2cccn2c2ccc(F)cc21)NCCc1ccccc1	-0.6	0.0	-7.5
SMILES	RN4220 kill	Sa ugtP lethal	BJeLR viability
CC1C/C(=C/c2ccncc2)C(=O)/C(=C/c2ccncc2)C1 (stereo not given)	7.5	-2.7	54.1*
O=C(N/N=C/c1ccc([N+](=O)[O-])o1)c1ccc2c(c1)OCO2	.	.	-2.1
O=C(c1cccnc1Nc1ccc2c(c1)CCC2)N1CCOCC1	4.5	7.0	-0.7
COC(=O)c1ccc(-n2c(C)ccc2-c2ccccc2)cc1	-0.5	97.1*	9.0
CCc1ccccc1Nc1nc2ccccc2[nH]1	2.8	-6.4	-7.9
CCOC(=O)C(C)N1CC(=O)N(c2ccccc2)C1=O (stereo not given)	.	.	-7.8
COc1ccc(-c2noc(CCC(=O)NCc3cccnc3)n2)cc1	3.9	9.4	-0.8
CC1C/C(=C/c2cccn2C)C(=O)/C(=C/c2cccn2C)C1 (stereo not given)	5.8	6.2	7.0
O=C(Nc1cccnc1)Nc1ccccc1Cl	5.2	-3.2	3.1
O=C1C2CCCCN2C(=O)N1CCCCN1CCN(c2ccc(F)cc2)CC1 (stereo not given)	-1.5	0.2	-4.4
Cc1ccc(NC(=S)Nc2ccc(OC(F)F)c(Cl)c2)cc1Cl	75.3	66.6	8.2
COC(=O)C1N2C(=O)C(NC(=O)COc3ccccc3)C2SC1(C)C (stereo not given)	100.6*	100.7*	.
CCN(c1cccc(C)c1)c1nc2ccsc2c(=O)s1	-3.5	88.4*	-8.4
Oc1ccc(CN2CCN(c3ccccc3)CC2)c2cccnc12	4.1	-7.8	-13.9
CC1C=C(C(=O)N2CCN(C)CC2)OC(OCc2ccc(CO)cc2)C1 (stereo not given)	2.9	-9.4	.
Cc1nnc(SCC2=C(C(=O)O)N3C(=O)C(NC(=O)Cc4ccccc4)C3SC2)s1 (stereo not given)	100.2*	100.1*	.
Cc1cc(C)cc(NC(=O)[C@H](Cc2c[nH]c3ccccc23)NC(=O)[C@@H]2Cc3ccccc3CN2)c1	-1.2	0.9	3.3
Cc1ccc(NC(=S)Nc2ccc(Cl)c(Cl)c2)c(OC(F)F)c1	100.1*	100.3*	8.5
CC(=O)c1ccc(-n2c(C)ccc2-c2ccccc2)cc1	3.8	37.9	-5.3
Cc1cc(NN=Cc2ccc(O)c(C)c2O)nc(-c2ccccc2O)n1	99.4*	98.3*	.
CCOc1ccc(S(=O)(=O)N2CCCC(C(=O)NCc3cccnc3)C2)cc1 (stereo not given)	3.0	1.8	6.1
COc1cc(C(C)=O)ccc1Oc1ccc(S(=O)(=O)N2CCOCC2)cn1	-2.2	2.4	.
CCOC(=O)N1CCN(Cc2nc3cc(NC(=O)C(C)C)ccc3n2CC)CC1	4.1	2.5	4.8
CCOC(=O)N[C@H](Cc1c[nH]c2ccccc12)C(=O)NC1CC1	9.5	6.3	3.3
COc1cc(/C=N/N=C(N)N)ccc1OCc1ccccc1Cl	.	.	5.0
SMILES	RN4220 kill	Sa ugtP lethal	BJeLR viability
COc1ccc(C(=O)N2CCN(c3ccc(NC(=O)Cc4ccccc4)cc3)CC2)cc1	.	.	-1.0
COc1ccc(N(C(=O)c2ccco2)C(C(=O)NC2CCCCC2)c2cccs2)cc1OC (stereo not given)	-9.5	-6.1	-4.5
Cc1nnc(SCC(=O)NCCc2ccccc2)s1	5.0	5.5	-1.5
Cc1cc(=O)[nH]c2c(C)cc(S(=O)(=O)N3CCOCC3)cc12	-0.4	-3.3	7.3
COc1ccc(C(C)=NNc2nc(C)c(C(C)=O)s2)cc1	3.3	-5.7	.
CSc1cc(-c2ccccc2)n(Cc2ccccc2Cl)c(=O)c1C#N	-0.7	15.4	51.1*
CSc1ccc(S(=O)(=O)Nc2ccc(F)cc2)cc1	8.5	-12.0	2.1
C=C1CCN(C(Cc2ccccc2)C(=O)NCc2ccccc2)S(=O)(=O)c2ccccc21 (stereo not given)	11.4	-9.4	.
O=C(Oc1cc(Cl)ccc1Cl)C1=CC=CN2CCS(=O)(=O)N=C12	2.9	1.1	.
CCC(Oc1ccccc1)C(=O)NC1C(=O)N2C1SC(C)(C)C2C(=O)O (stereo not given)	.	.	-12.0
O=C(Cn1nc(CNc2ccc(Cl)cc2)[n+]2c1CCCCC2)c1ccc(Br)cc1	89.0*	98.1*	-8.7
CCN(c1ccccc1)c1nc(=O)c2cccnc2s1	4.1	11.7	4.0

Source: PubChem BioAssay
